Measured values reported in PubChem BioAssay (NCI).
“And” between values parts separate entries of the source, which are not always exact repeats. Equal values may be shown once. The panel holds about 79,000 compounds, 15% with a hit somewhere; the sample as a whole holds those more often. The source made the active and inactive calls. Rule as the data show it: active = growth inhibition above about 70%; inactive = the rest.

experiment: NCI Yeast Anticancer Drug Screen. Data for the mlh1 rad18 strain (AID 175); conditions: S. cerevisiae mlh1 rad18 strain growth inhibition; at 5.0 µM (retest, dose inferred, filed as 0.5); stronger effect = higher value
How it was run: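 Cells of a genetically altered yeast strain, deficient in DNA damage repair, were treated with compound. Their growth was then compared with that of vehicle-treated cultures to give inhibition.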

SMILES | growth inhibition
CN(C)c1ccc(C2CC(C)(O)Oc3cc4c(cc32)OCO4)cc1 (stereo unspecified) | 23% (inactive)
O=P(NC1CCCCC1)(OCc1ccccc1)OCc1ccccc1 | 3% (inactive)
COc1oc(C(=O)NC2CCCCC2)c(-c2ccc(Cl)cc2)c1S(=O)(=O)c1ccccc1 | 16% (inactive)
C[Si](C)(C)/C=C/CCNC(C#N)c1ccccc1 (stereo unspecified) | 99% (active)
CCOc1ccc(NC(=O)C2=C(C)NC(C)=C(C(=O)Nc3ccc(OCC)cc3)C2c2cccc([N+](=O)[O-])c2)cc1 | -7% (inactive)
CN(C)CCOC1(Cc2ccc(F)cc2)CCC(C(C)(C)C)CC1 (stereo unspecified) | 7% (inactive) and -11% (inactive)
CC1(C)CC(=O)C(/C=N/c2nc(-c3ccccc3)cs2)=C(O)C1 | 10% (inactive)
CC(=O)Nc1ccc2c(c1)Cc1cc(N=C3C=CC(=O)O3)ccc1-2 | 82% (active)
O=C1C=C(Cl)C(=O)C(c2ccc(Cl)cc2)=C1 | 39% (inactive)
CCCCCCCCCCCC(O)S(=O)(=O)O (stereo unspecified) | 7% (inactive)
CC(C)OC(=O)c1ccc(CCc2cc(O)c(Br)cc2O)cc1 | 45% (inactive)
CCc1cc(O)c(Cl)c(C)c1Cl | 48% (inactive)
C(=Nc1ccc(-c2cc(-c3ccccc3)nc3ccc4ccccc4c23)cc1)c1ccccc1 | 20% (inactive)
CSc1nc(C)c(CCOC(C)=O)c(N=P(c2ccccc2)(c2ccccc2)c2ccccc2)n1 | 0% (inactive)
CS(=O)(=O)SCc1ccc([N+](=O)[O-])cc1 | -31% (inactive)
COC1=C(OC)C(=O)C(Sc2ccc3ccccc3c2)=CC1=O | 47% (inactive)
COc1nc2c(c(=O)n1C)N=C(c1ccccc1)[C@H](C(CC(=O)c1ccccc1)c1ccccc1)C(c1ccccc1)N2 (stereo partly specified) | 14% (inactive)
Cc1cc(-c2cc(C)c(O)c(C(C)(C)C)c2)cc(C(C)(C)C)c1O | 46% (inactive) and 3% (inactive)
Nc1cc(N)c(N=Nc2cccc3c(S(=O)(=O)O)cccc23)cc1N=Nc1cc([N+](=O)[O-])ccc1O | 52% (inactive)

SMILES | growth inhibition
Nc1ccc(F)cc1S | 15% (inactive)
Brc1ccccc1-c1ncc(-c2ccccc2)o1 | 37% (inactive)
COc1cc(C2SCC(=O)N2c2ccc(-c3ccc(-n4c(-c5ccccc5)nc5ccccc5c4=O)cc3)cc2)ccc1O (stereo unspecified) | -14% (inactive)
Nc1ncnc2c1ncn2C1OC(CO)CC1O (stereo unspecified) | 39% (inactive) and 11% (inactive)
COc1cc(CSc2ccc(O)cc2)cc(O)c1O | 13% (inactive)
CCOC(=O)C1N=[N+](c2ccccc2)C(=O)/C1=C\n1c(=S)[nH]c2ccc([N+](=O)[O-])cc21 (stereo unspecified) | 24% (inactive)
CNC(=O)OCc1c(COC(=O)NC)c2n(c1C)-c1ccc(OC)cc1CCC2 | 17% (inactive)
O=C(NNc1ccccc1)c1ccc(Cl)c(Cl)c1 | 6% (inactive)
Cc1ccc(CC2(OCCN(C)C)CCC(C(C)(C)C)CC2)cc1 (stereo unspecified) | 9% (inactive) and 10% (inactive)
C[C@]12CC[C@H](O)CC1=CC[C@@H]1C2CC[C@]2(C)C(=O)NC(=O)CC12 (stereo partly specified) | -25% (inactive)
CCCC/C=C/C(C)(C(=O)OCC)C(=O)OCC | 11% (inactive)
CCc1c(Cl)c(C)cc(O)c1Cl | 35% (inactive)
O=C(/C=C(/c1ccccc1)N1CCCCC1)c1ccccc1 | 55% (inactive)
CCCC(=O)Oc1ccc(/C=N/NC(N)=S)nc1 | -4% (inactive)
CCc1nc2ccc(NCCN(C)C)c3c(=O)c4ccccc4n1c23 | 14% (inactive)
Cc1sc2ccc3ccccc3c2[n+]1C | 32% (inactive) and -17% (inactive)
COc1c(O)c(C=O)c(Br)c(C=O)c1O | 7% (inactive)
Cc1ccc(Cl)cc1NC(=O)OCCN(C)C(=O)Nc1cc(Cl)ccc1C | 45% (inactive)
Cc1nc2ccccc2nc1NNc1ccccc1 | -8% (inactive)

same assay, conditions: S. cerevisiae mlh1 rad18 strain growth inhibition; at 50.0 µM (retest, dose inferred, filed as 5.0); stronger effect = higher value

SMILES | growth inhibition
CN(C)c1ccc(C2CC(C)(O)Oc3cc4c(cc32)OCO4)cc1 (stereo unspecified) | 93% (active)
O=P(NC1CCCCC1)(OCc1ccccc1)OCc1ccccc1 | 3% (inactive)
COc1oc(C(=O)NC2CCCCC2)c(-c2ccc(Cl)cc2)c1S(=O)(=O)c1ccccc1 | 84% (active)
C[Si](C)(C)/C=C/CCNC(C#N)c1ccccc1 (stereo unspecified) | 99% (active)
CCOc1ccc(NC(=O)C2=C(C)NC(C)=C(C(=O)Nc3ccc(OCC)cc3)C2c2cccc([N+](=O)[O-])c2)cc1 | 95% (active)
CN(C)CCOC1(Cc2ccc(F)cc2)CCC(C(C)(C)C)CC1 (stereo unspecified) | 94% (active) and 99% (active)
CC1(C)CC(=O)C(/C=N/c2nc(-c3ccccc3)cs2)=C(O)C1 | 87% (active)
CC(=O)Nc1ccc2c(c1)Cc1cc(N=C3C=CC(=O)O3)ccc1-2 | 99% (active)
O=C1C=C(Cl)C(=O)C(c2ccc(Cl)cc2)=C1 | 97% (active)
CCCCCCCCCCCC(O)S(=O)(=O)O (stereo unspecified) | 39% (inactive)
CC(C)OC(=O)c1ccc(CCc2cc(O)c(Br)cc2O)cc1 | 99% (active)
CCc1cc(O)c(Cl)c(C)c1Cl | 93% (active)
C(=Nc1ccc(-c2cc(-c3ccccc3)nc3ccc4ccccc4c23)cc1)c1ccccc1 | 85% (active)
CSc1nc(C)c(CCOC(C)=O)c(N=P(c2ccccc2)(c2ccccc2)c2ccccc2)n1 | 23% (inactive)
CS(=O)(=O)SCc1ccc([N+](=O)[O-])cc1 | 93% (active)
COC1=C(OC)C(=O)C(Sc2ccc3ccccc3c2)=CC1=O | 96% (active)
COc1nc2c(c(=O)n1C)N=C(c1ccccc1)[C@H](C(CC(=O)c1ccccc1)c1ccccc1)C(c1ccccc1)N2 (stereo partly specified) | 35% (inactive)
Cc1cc(-c2cc(C)c(O)c(C(C)(C)C)c2)cc(C(C)(C)C)c1O | 99% (active) and 92% (active)
Nc1cc(N)c(N=Nc2cccc3c(S(=O)(=O)O)cccc23)cc1N=Nc1cc([N+](=O)[O-])ccc1O | 48% (inactive)

SMILES | growth inhibition
Nc1ccc(F)cc1S | 76% (active)
Brc1ccccc1-c1ncc(-c2ccccc2)o1 | 82% (active)
COc1cc(C2SCC(=O)N2c2ccc(-c3ccc(-n4c(-c5ccccc5)nc5ccccc5c4=O)cc3)cc2)ccc1O (stereo unspecified) | 76% (active)
Nc1ncnc2c1ncn2C1OC(CO)CC1O (stereo unspecified) | 91% (active) and 92% (active)
COc1cc(CSc2ccc(O)cc2)cc(O)c1O | -1% (inactive)
CCOC(=O)C1N=[N+](c2ccccc2)C(=O)/C1=C\n1c(=S)[nH]c2ccc([N+](=O)[O-])cc21 (stereo unspecified) | 94% (active)
CNC(=O)OCc1c(COC(=O)NC)c2n(c1C)-c1ccc(OC)cc1CCC2 | 98% (active)
O=C(NNc1ccccc1)c1ccc(Cl)c(Cl)c1 | 61% (inactive)
Cc1ccc(CC2(OCCN(C)C)CCC(C(C)(C)C)CC2)cc1 (stereo unspecified) | 100% (active) and 99% (active)
C[C@]12CC[C@H](O)CC1=CC[C@@H]1C2CC[C@]2(C)C(=O)NC(=O)CC12 (stereo partly specified) | 82% (active)
CCCC/C=C/C(C)(C(=O)OCC)C(=O)OCC | 81% (active)
CCc1c(Cl)c(C)cc(O)c1Cl | 85% (active)
O=C(/C=C(/c1ccccc1)N1CCCCC1)c1ccccc1 | 99% (active)
CCCC(=O)Oc1ccc(/C=N/NC(N)=S)nc1 | 26% (inactive)
CCc1nc2ccc(NCCN(C)C)c3c(=O)c4ccccc4n1c23 | 53% (inactive)
Cc1sc2ccc3ccccc3c2[n+]1C | 46% (inactive) and 8% (inactive)
COc1c(O)c(C=O)c(Br)c(C=O)c1O | 98% (active)
Cc1ccc(Cl)cc1NC(=O)OCCN(C)C(=O)Nc1cc(Cl)ccc1C | 98% (active)
Cc1nc2ccccc2nc1NNc1ccccc1 | 28% (inactive)
